Source: PubChem BioAssay (NCATS)
Results filed as inconclusive are left out. The source made the active and inactive calls. Calls come from the whole dose curve; as a rule, active = well fitted curve in the direction sought with a large enough effect; inconclusive = small, poorly fitted or top-dose-only effect, or another doubt; inactive = no such curve, though single readings can be large; an effect the other way counts as inactive or inconclusive.

Legend:
[1] = test system: CRL-7250; assay: Cytotoxic Profiling of Annotated Libraries Using Quantitative High-Throughput Screening (AID 1296008); settings: Five cell lines viability, CellTiter-Glo ATP luminescence, 48-72 h; max response: active compounds read low; note: nearly all actives have a fitted effect of over 60% in size; for max response: % is set by controls: 0 for no effect and ±100 for the full control effect
Outline: (§1)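 Compounds were pin-transferred onto cells and incubated 48 or 72 hr at 37 degree Celsius, 95% humidity. CellTiter-Glo was added, plates sat 10 min at room temperature, then ATP-coupled luminescence was imaged as the viability read-out.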

[2] = test system: HEK293; assay: as above; settings: Five cell lines viability, CellTiter-Glo ATP luminescence, 48-72 h; max response: active compounds read low
Outline: as §1

[3] = test system: HaCat; assay: as above; settings: Five cell lines viability, CellTiter-Glo ATP luminescence, 48-72 h; max response: active compounds read low
Outline: as §1

[4] = test system: KB-3-1; assay: as above; settings: Five cell lines viability, CellTiter-Glo ATP luminescence, 48-72 h; max response: active compounds read low
Outline: as §1

[5] = test system: NIH3T3; assay: as above; settings: Five cell lines viability, CellTiter-Glo ATP luminescence, 48-72 h; max response: active compounds read low
Outline: as §1

[6] = test system: HACAT; assay: qHTS assay to identify novel small-molecules to repurpose for Merkel cell carcinoma treatment (AID 1296009); settings: MCC and control cell lines, CellTiter-Glo viability, 72 h; at 44.8 µM (top of the series) unless noted; note: nearly all actives have a fitted effect of over 60% in size
Outline: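 Cells exposed to NPC (8-point) and MIPE (11-point) compound dilutions for 72 hr at 37 degree celsius; viability read by CellTiter-Glo luminescence, normalized to no-cell and DMSO in-plate controls.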

[7] = test system: C33A; assay: Primary qHTS to identify gynecologic anti-cancer compounds using libraries of approved drugs and bioactive compounds (AID 1345084); settings: Gynecologic cancer cell panel viability, ATPlite luminescence, 48 h; series mostly up to 57.5 µM; note: % is set by controls: 0 for no effect and ±100 for the full control effect; nearly all actives have a fitted effect of over 55% in size
Outline: (§2)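 Cell viability after 48 h drug treatment, ATPlite luminescence readout; five doses.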

[8] = test system: CAOV3; assay: as above; settings: Gynecologic cancer cell panel viability, ATPlite luminescence, 48 h; series mostly up to 57.5 µM
Outline: as §2

[9] = test system: CASKI; assay: as above; settings: Gynecologic cancer cell panel viability, ATPlite luminescence, 48 h; series mostly up to 57.5 µM
Outline: as §2

[10] = test system: Es-2; assay: as above; settings: Gynecologic cancer cell panel viability, ATPlite luminescence, 48 h; series mostly up to 57.5 µM
Outline: as §2

[11] = test system: HeLa; assay: as above; settings: Gynecologic cancer cell panel viability, ATPlite luminescence, 48 h; series mostly up to 57.5 µM
Outline: as §2

[12] = test system: Hek293T; assay: as above; settings: Gynecologic cancer cell panel viability, ATPlite luminescence, 48 h, control line for the selectivity index; series mostly up to 57.5 µM
Outline: as §2

[13] = test system: JEG-3; assay: as above; settings: Gynecologic cancer cell panel viability, ATPlite luminescence, 48 h; series mostly up to 57.5 µM
Outline: as §2

[14] = test system: OV90; assay: as above; settings: Gynecologic cancer cell panel viability, ATPlite luminescence, 48 h; series mostly up to 57.5 µM
Outline: as §2

COc1c(C)c(OCC=C(C)C)cc2c1COC2=O
inactive: max response [1] -4.58% | max response [2] 3.79% | outcome [3] | max response [4] 4.15% | max response [5] 2.66% | outcome [6] | Potency [7] | Potency [8] | outcome [9] | Potency [10] | Potency [11] | Potency [12] | Potency [13] | Potency [14]

O=C(OCC1OC(Oc2ccc(O)cc2COC(=O)C2(O)C(O)CCC(=O)C2OC(=O)C2C=CCC2)C(OC(=O)C2C=CCC2)C(O)C1O)C1C=CCC1 (stereo unspecified)
inactive: max response [1] -0.0328% | max response [2] -10.5% | outcome [3] | max response [4] 6.15% | max response [5] 3.99% | outcome [6] inactive [at 17.4 µM] | Potency [7] | Potency [8] | outcome [9] | Potency [10] | Potency [11] | Potency [12] | Potency [13] | Potency [14]

C/C(=C/CO)CC[C@H]1[C@]2(C)C[C@H](O)CC(C)(C)[C@H]2CC[C@]1(C)O
inactive: max response [1] -3.5% | max response [2] 4.37% | outcome [3] | max response [4] 3.57% | max response [5] 3.86% | outcome [6] | Potency [7] | Potency [8] | outcome [9] | Potency [10] | Potency [11] | Potency [12] | Potency [13] | Potency [14]

CC(=O)O[C@H]1C[C@@H](O)C(C)(C)C2C[C@@H](OC(C)=O)[C@]3(C)C(CC[C@@]4(C)[C@H](c5ccoc5)OC(=O)[C@H]5O[C@]543)[C@]21C (stereo partly specified)
inactive: max response [1] -9.34% | max response [2] -3.17% | outcome [3] | outcome [4] | max response [5] 1.84% | outcome [6] inactive [at 17.4 µM] | Potency [7] | Potency [8] | outcome [9] | Potency [10] | Potency [11] | Potency [12] | Potency [13] | Potency [14]

O=C(NCCN1CCCC1)c1cc(-c2ccc(CN3CCOCC3)cc2)nc2ccc(F)cc12
inactive: max response [1] 3.26% | max response [2] 2.05% | outcome [3] | outcome [4] | max response [5] 1.71% | outcome [6] inactive [at 17.4 µM] | Potency [7] | Potency [8] | outcome [9] | Potency [10] | Potency [11] | Potency [12] | Potency [13] | Potency [14]

CC1=C2C[C@@]3(C)C(CCC[C@@H]3C)C(O)C2(O)OC1=O (stereo partly specified)
inactive: max response [1] -37.7% | max response [2] -7.76% | outcome [3] | max response [4] -14% | max response [5] -21.1% | outcome [6] | Potency [7] | Potency [8] | outcome [9] | Potency [10] | Potency [11] | Potency [12] | Potency [13] | Potency [14]

Cc1cc(C)c2nc(-c3ccccn3)cc(C(=O)Nc3ccc(S(=O)(=O)Nc4onc(C)c4C)cc3)c2c1
inactive: max response [1] -3.09% | max response [2] -20.7% | outcome [3] | max response [4] 1.46% | max response [5] 1.48% | outcome [6] | Potency [7] | Potency [8] | outcome [9] | Potency [10] | Potency [11] | Potency [12] | Potency [13] | Potency [14]

COc1ccc(CC(NC(C)=O)C(=O)O)cc1 (stereo unspecified)
inactive: max response [1] 0.775% | max response [2] -3.66% | outcome [3] | max response [4] 6.09% | max response [5] 1.53% | outcome [6] | Potency [7] | Potency [8] | outcome [9] | Potency [10] | Potency [11] | Potency [12] | Potency [13] | Potency [14]

C=C1CC23CC1CCC2C12OC(=O)C(C)(C(O)CC1O)C2C3C(=O)O (stereo unspecified)
inactive: max response [1] -0.83% | max response [2] -15.6% | outcome [3] | max response [4] 1.34% | max response [5] -6.25% | outcome [6] | Potency [7] | Potency [8] | outcome [9] | Potency [10] | Potency [11] | Potency [12] | Potency [13] | Potency [14]

Cc1c(F)cc(C(=O)NC2CC2)cc1-c1ccc(C(=O)NCC(C)(C)C)cn1
inactive: outcome [1] | max response [2] -4.94% | outcome [3] | max response [4] 4.19% | max response [5] -1.86% | outcome [6] | Potency [7] | Potency [8] | outcome [9] | Potency [10] | Potency [11] | Potency [12] | Potency [13] | Potency [14]

Cc1ccc(-c2c(-c3nn(C)c4ncnc(N5CCC(N6CCCCC6)C5)c34)cnn2C)cc1 (stereo unspecified)
inactive: outcome [1] | max response [2] -1.32% | outcome [3] | outcome [4] | max response [5] 4.76% | outcome [6] | Potency [7] | Potency [8] | outcome [9] | Potency [10] | Potency [11] | Potency [12] | Potency [13] | Potency [14]

Cc1cc(OCCN2CCOCC2)nn1-c1ccc2ccccc2c1
inactive: max response [1] -11.2% | max response [2] -15.6% | outcome [3] | max response [4] -10.7% | max response [5] 2.01% | outcome [6] | Potency [7] | Potency [8] | outcome [9] | Potency [10] | Potency [11] | Potency [12] | Potency [13] | Potency [14]

CC(C)c1ccc2c(c1)C(O)CC1C(C)(C(=O)O)CCCC21C (stereo unspecified)
inactive: max response [1] -4.34% | max response [2] 2.95% | outcome [3] | max response [4] -15.9% | max response [5] -2.12% | outcome [6] | Potency [7] | Potency [8] | outcome [9] | Potency [10] | Potency [11] | Potency [12] | Potency [13] | Potency [14]

C[C@@H]1O[C@@H](O[C@H]2[C@@H]3C=CO[C@@H](O[C@@H]4O[C@H](CO)[C@@H](O)[C@H](O)[C@H]4O)[C@@H]3[C@@]3(CO)O[C@@H]23)[C@H](O)[C@H](OC(=O)/C=C/c2ccc(O)cc2)[C@H]1OC(=O)/C=C/c1ccc(O)cc1
inactive: max response [1] 4.25% | max response [2] -0.28% | outcome [3] | max response [4] 2.65% | max response [5] -10.1% | outcome [6] inactive [at 17.4 µM] | Potency [7] | Potency [8] | outcome [9] | Potency [10] | Potency [11] | Potency [12] | Potency [13] | Potency [14]
